RORg inh: blocks mouse ROR gamma transcriptional activity | 5.4% of 310,000 active | Drosophila S2 Gal4-RORgamma UAS-luciferase reporter, 20 h | P51450 | Potency, µM (series often up to 53.6 µM), without a hit: top-dose activity change, negative = inhibition, hits mostly inhibitors; further: nearly all actives have a fitted effect of over 60% in size
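In this cell-based reporter format, copper sulfate (700 uM final) drives Gal4–ROR gamma fusion expression from a metallothionein promoter in Drosophila Schneider cells; compounds preincubated 1 hr, reporter read after 20 hr at ambient temperature.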
12-LOX inh: ALOX12 (human) lipoxygenase inhibition; purified 12hLO, xylenol orange hydroperoxide absorbance; Potency, µM (titrated, usually from 108 µM), without a hit: at the highest dose activity change, negative = inhibition, actives largely listed as inhibitors; 1.1% of 580,000 active
Target sequence (P18054 whole entry, looked up): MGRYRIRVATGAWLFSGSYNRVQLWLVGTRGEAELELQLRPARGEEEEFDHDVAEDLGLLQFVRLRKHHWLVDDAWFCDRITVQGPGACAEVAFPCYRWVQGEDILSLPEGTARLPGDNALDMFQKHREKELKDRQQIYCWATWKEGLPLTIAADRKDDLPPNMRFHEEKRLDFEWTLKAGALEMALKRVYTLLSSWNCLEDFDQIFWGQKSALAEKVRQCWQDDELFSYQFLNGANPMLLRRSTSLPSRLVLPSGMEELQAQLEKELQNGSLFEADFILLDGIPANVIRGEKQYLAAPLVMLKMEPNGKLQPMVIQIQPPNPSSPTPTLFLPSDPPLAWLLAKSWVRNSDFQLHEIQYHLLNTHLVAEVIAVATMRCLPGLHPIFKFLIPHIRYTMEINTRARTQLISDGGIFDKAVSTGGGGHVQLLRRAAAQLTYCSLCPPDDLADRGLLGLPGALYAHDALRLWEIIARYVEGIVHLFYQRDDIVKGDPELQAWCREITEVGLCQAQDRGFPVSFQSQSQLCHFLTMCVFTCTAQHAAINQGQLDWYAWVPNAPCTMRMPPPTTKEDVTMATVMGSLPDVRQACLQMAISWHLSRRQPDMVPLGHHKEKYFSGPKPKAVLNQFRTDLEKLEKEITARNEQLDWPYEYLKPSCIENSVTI
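Hydroperoxide product was detected by ferrous iron/xylenol orange as the 573 to 405 nm absorbance ratio. Arachidonic acid at 40 uM (final) was turned over for 30 min at room temperature by 150 nM human 12hLO, pH 7.0 Hepes buffer, after 15 min compound preincubation.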
DT40 TDP1 CPT: growth inhibition of DT40 Tdp1-/-;hTDP1 cells with camptothecin (screen for TDP1 inhibitors); Potency, µM (doses to about 46.2 µM), for the others: at the highest dose activity change, negative = growth inhibition, actives largely listed as inhibitors; chicken DT40 Tdp1-/-;hTDP1 cells + 20 nM CPT, ATP luminescence, 48 h; 12% of 420,000 active; further: nearly all actives have a fitted effect of over 55% in size
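Chicken DT40 Tdp1-/- cells complemented with human TDP1, 400 cells/well, exposed to compounds plus 20 nM camptothecin for at least 48 h at 37 C; viability read as ATP content by CellTiter-Glo luminescence.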
Gal4-VP16 FLuc: inhibits Gal4-VP16 luciferase reporter, ROR gamma counter-screen; Drosophila S2 Gal4-VP16 UAS-luciferase, luminescence, 20 h; Potency, µM (titrated, usually from 53.6 µM), without a hit: at the highest dose activity, negative = inhibition, most hits filed as inhibitors; 3.5% of 310,000 active;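 further: Gal4-VP16 expression switched on by copper sulfate through the metallothionein promoter; nearly all actives have a fitted effect of over 50% in size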
ELG1 DNA repair: inhibitors of ELG1-dependent DNA repair in HEK293T cells; HEK293T ELG1-luciferase reporter, luminescence, 16 h; DNA damage induced by 5-fluorouridine; Potency, µM (titrated, usually from 46.1 µM), inactives show at the highest dose activity change, negative = inhibition, hits mostly inhibitors; 2.3% of 330,000 active; AID 504467; further: nearly all actives have a fitted effect of over 55% in size
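5-Fluorouridine DNA damage + compound/DMSO, 2,000 cells/well, 16 h, 37 °C/5% CO2. ONE-Glo, 30 min RT, luminescence. Readout = decrease in reporter signal.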
DT40 TDP1 no CPT: qHTS for Inhibitors of human tyrosyl-DNA phosphodiesterase 1 (TDP1): qHTS in cells in absence of CPT. DT40 Tdp1-/- hTDP1 cells, no CPT, ATP luminescence, 48 h. Potency, µM (highest dose often 46.2 µM), for the others: at the highest dose activity change, negative = growth inhibition, most hits filed as inhibitors. AID 686978, 2013. 15% of 420,000 active; further: nearly all actives have a fitted effect of over 55% in size
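Chicken DT40 Tdp1-/- cells complemented with human TDP1, screened without camptothecin (DMSO vehicle only), 400 cells/well. Compounds pin-transferred, cells incubated at 37 °C for at least 48 hr. Growth read as ATP-dependent luminescence (CellTiter-Glo, 30 min at RT).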
Numbers without * were called inactive; [ ] = another dose, or the depositor's remark. Hits are enriched below; roughly 15% of the tested compounds scored in any of these assays. The call rests on the fitted dose curve; in most records, active means well fitted curve in the direction sought with a large enough effect; inconclusive means small, poorly fitted or top-dose-only effect, or another doubt; inactive means no such curve, though single readings can be large; an effect the other way counts as inactive or inconclusive. On the % scale 0 is the no-effect control and ±100 the full control effect; potency means the concentration at half of the fitted maximal effect.

What do the screens show for `COc1ccc(-c2cn(-c3ccc(Cl)cc3)c3[n+]2CCCCC3)cc1`?
RORg inh: 9.1%; 12-LOX inh: 59.1%; DT40 TDP1 CPT: 2.31µM*; Gal4-VP16 FLuc: inconclusive; ELG1 DNA repair: 11.6µM*; DT40 TDP1 no CPT: 2.59µM*

How did COc1cc(C2C3=C(COC3=O)Oc3cc4c(cc32)OCO4)cc(OC)c1OC (centres undefined) do in these assays?
12-LOX inh: -16.6%; DT40 TDP1 CPT: 0.184µM*; DT40 TDP1 no CPT: 0.146µM*

How did COc1cc(OC)c2c(=O)cc(-c3cccnc3)oc2c1 do in these assays?
RORg inh: -16.5%; 12-LOX inh: 0.0%; DT40 TDP1 CPT: -28.0%; Gal4-VP16 FLuc: -5.8%; ELG1 DNA repair: inconclusive; DT40 TDP1 no CPT: inconclusive

What do the screens show for `CCCCCCCCN1C(=O)[C@H](CC(=O)NCc2ccccc2)C[C@@]2(C(=O)OC)CC(C)(C)CC=C12`?
12-LOX inh: -12.5%; DT40 TDP1 CPT: 3.66µM*; DT40 TDP1 no CPT: 5.17µM*

What do the screens show for `CC[N+](CC)(CC)CCCOC(=O)C1(c2ccccc2)CCCC1`?
12-LOX inh: 20µM*

What do the screens show for `Cc1ccc(NC(=S)Nc2ccccn2)c(C)c1`?
RORg inh: 0.794µM*; 12-LOX inh: 11.2µM*; DT40 TDP1 CPT: 3.66µM*; Gal4-VP16 FLuc: 6.31µM*; ELG1 DNA repair: inconclusive; DT40 TDP1 no CPT: 5.17µM*

What do the screens show for `N#C/C(=C/c1ccc(Sc2nc3ccccc3[nH]2)o1)c1cccc(F)c1`?
RORg inh: inconclusive; 12-LOX inh: inconclusive; DT40 TDP1 CPT: 20.6µM*; Gal4-VP16 FLuc: inconclusive; ELG1 DNA repair: 18.4µM*; DT40 TDP1 no CPT: inconclusive

What do the screens show for `CCn1cnc2c1c(=O)n(CC(=O)c1cc(C)n(CC3CCCO3)c1C)c(=O)n2Cc1ccccc1` (centres undefined)?
12-LOX inh: 17.1%

Results for Cc1ccc(C)c(NC(=O)CN(C)C(=O)[C@@H](NC(=O)c2ccc(C(C)(C)C)cc2)C(C)C)c1 ?
RORg inh: inconclusive; 12-LOX inh: -4.6%; DT40 TDP1 CPT: 23.1µM*; Gal4-VP16 FLuc: inconclusive; ELG1 DNA repair: inconclusive; DT40 TDP1 no CPT: 18.4µM*

What do the screens show for `Cc1cc(C)c(Cn2c(=O)n(CCCC(=O)NCc3ccco3)c(=O)c3ccccc32)c(C)c1`?
12-LOX inh: 0.0%; DT40 TDP1 CPT: inconclusive; DT40 TDP1 no CPT: 18.4µM*

What do the screens show for `Cc1ccc(NC(=O)c2cc3ccccc3o2)cc1Cl`?
RORg inh: -7.9%; 12-LOX inh: 8.3%; DT40 TDP1 CPT: inconclusive; Gal4-VP16 FLuc: -15.2%; ELG1 DNA repair: inconclusive; DT40 TDP1 no CPT: inconclusive

What do the screens show for `O=C(c1cccc2c1NCCC2)N1CCn2nc(C(O)C3CC3)cc2C1` (centres undefined)?
12-LOX inh: 36.4%

How did COc1cc(=O)n2c(c1C(=O)NCc1ccccc1C(F)(F)F)CCCC2 do in these assays?
12-LOX inh: 31.7%

Results for COc1ccc2[nH]cc(CCNc3nc(-c4ccccc4CN(C)C)nc4ccccc34)c2c1 ?
RORg inh: 18.7%; 12-LOX inh: inconclusive; DT40 TDP1 CPT: 20.6µM*; Gal4-VP16 FLuc: -8.6%; DT40 TDP1 no CPT: 20.6µM*

Results for O=C(O)CNC(=O)CNC(=O)Cn1nc2c(cc1=O)CCCC2 ?
12-LOX inh: 14.6%

How did O=C1CN(Cc2ccc(-c3cnc4c(OCc5ccccc5)nccn34)cc2)CCN1 do in these assays?
12-LOX inh: 30.0%[176 µM]

How did COc1cc(Cl)ccc1OCc1cc(C(=O)N2C[C@H]3CC[C@H]2C3)no1 do in these assays?
RORg inh: 1.8%; 12-LOX inh: 7.9%; DT40 TDP1 CPT: inconclusive; Gal4-VP16 FLuc: inconclusive; ELG1 DNA repair: inconclusive; DT40 TDP1 no CPT: -24.8%

How did O=C(Nc1cccc(CN2CCOCC2)c1)/C(=C/c1ccccc1)c1ccccc1 do in these assays?
12-LOX inh: -20.2%

Results for CN(C)CCNC(=O)CCCn1c(=O)c2cccn2c2ccccc21 ?
12-LOX inh: 0.0%; DT40 TDP1 CPT: 15.0%; DT40 TDP1 no CPT: -2.8%

How did Cc1ccc2c(c1)Oc1ccc([N+](=O)[O-])cc1C(=O)N2 do in these assays?
RORg inh: -4.6%; 12-LOX inh: inconclusive; DT40 TDP1 CPT: 16.9%; Gal4-VP16 FLuc: 4.6%; ELG1 DNA repair: -0.4%; DT40 TDP1 no CPT: 26.5%

How did Oc1ccc(-c2[nH]ncc2-c2ccc(Cl)cc2)c(O)c1 do in these assays?
RORg inh: -26.0%; 12-LOX inh: inconclusive; DT40 TDP1 CPT: -15.3%; Gal4-VP16 FLuc: -13.2%; ELG1 DNA repair: -14.7%; DT40 TDP1 no CPT: inconclusive

Results for CC(C)(CN1CCC(Cc2ccccc2)CC1)NS(=O)(=O)c1ccccc1 ?
RORg inh: 29.1%; 12-LOX inh: inconclusive; DT40 TDP1 CPT: 20.6µM*; Gal4-VP16 FLuc: -11.6%; ELG1 DNA repair: inconclusive; DT40 TDP1 no CPT: inconclusive

How did CCCNC(=O)Nc1nc2ccccc2s1 do in these assays?
RORg inh: -35.3%; 12-LOX inh: 4.2%; DT40 TDP1 CPT: -25.1%; Gal4-VP16 FLuc: -3.9%; ELG1 DNA repair: inconclusive; DT40 TDP1 no CPT: 4.0%

How did Cc1ccc(C)c(C(=O)C(C)Sc2nc3nn(-c4ccccc4)c(=O)c-3c3n2CCCCC3)c1 (centres undefined) do in these assays?
RORg inh: 10.8%; 12-LOX inh: 0.0%; DT40 TDP1 CPT: inconclusive; Gal4-VP16 FLuc: 0.0%; ELG1 DNA repair: 0.5%; DT40 TDP1 no CPT: 20.6µM*

How did COc1cc(C(O)c2nc(-c3ccc(N(C)C)cc3)cs2)ccc1F (centres undefined) do in these assays?
DT40 TDP1 CPT: 16.4µM*; DT40 TDP1 no CPT: 23.1µM*

How did CC(Oc1ccc(C(=O)c2ccccc2)cc1)C(=O)N1CCc2ccccc21 (centres undefined) do in these assays?
12-LOX inh: 0.5%

Results for O=c1[nH]c(CN2CCN(Cc3ccc4c(c3)OCO4)CC2)nc2sc3c(c12)CCC3 ?
RORg inh: -1.0%; Gal4-VP16 FLuc: -14.8%; ELG1 DNA repair: -0.2%

Results for O=c1[nH]c(CN2CCN(S(=O)(=O)c3ccccc3C(F)(F)F)CC2)nc2sc3c(c12)CCCC3 ?
RORg inh: 39.8%; 12-LOX inh: 5.7%; DT40 TDP1 CPT: inconclusive; Gal4-VP16 FLuc: -17.3%; ELG1 DNA repair: 16.4µM*; DT40 TDP1 no CPT: inconclusive

How did CCc1cccc(C)c1NC(=S)NCC1CCN(c2ccc(OC)cc2)C1 (centres undefined) do in these assays?
RORg inh: 6.31µM*; 12-LOX inh: inconclusive; DT40 TDP1 CPT: 20.6µM*; Gal4-VP16 FLuc: 7.08µM*; ELG1 DNA repair: inconclusive; DT40 TDP1 no CPT: 20.6µM*

What do the screens show for `Cc1ccc(CN2CCN(c3cccc4[nH]ccc34)CC2)cc1`?
RORg inh: -0.1%; 12-LOX inh: -4.3%; DT40 TDP1 CPT: 16.4µM*; Gal4-VP16 FLuc: -3.4%; ELG1 DNA repair: 0.2%; DT40 TDP1 no CPT: inconclusive

What do the screens show for `CC(C)C[C@H](NC(=O)c1nc[nH]c1C(=O)N1CCNCC1)C(=O)OCc1ccccc1`?
12-LOX inh: 17.1%; DT40 TDP1 CPT: inconclusive; ELG1 DNA repair: 2.6%; DT40 TDP1 no CPT: -13.3%

Assay outcomes as filed in PubChem.
